Laboratory results published in PubChem BioAssay (NCI).
This is part of a sample that, as a whole, favours compounds with a hit. Of some 83,000 tested, about 20% had one in any assay.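 Percent growth is the endpoint: 0 to 100 indicates growth inhibition (40 means 60% inhibition), 0 means no net growth, and negative values indicate cell death.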 Unmarked numbers belong to inactive results. The source made the active and inactive calls. Rule for the calls: active = growth percent below 10; inactive = the rest.

Tests used:
Assay in all cases: NCI-60 one-dose screen, 48 h (100 = growth as untreated, 0 = no growth, -100 = all killed)
Conditions in all cases: 10 µM unless noted
NCI-H23 lung = system: NCI-H23 lung
NCI-H226 lung = system: NCI-H226 lung
NCI-H322M lung = system: NCI-H322M lung
HOP-62 NSCLC = system: HOP-62 NSCLC
NCI-H460 lung = system: NCI-H460 lung
HOP-92 NSCLC = system: HOP-92 NSCLC
NCI-H522 lung = system: NCI-H522 lung
A549/ATCC NSCLC = system: A549/ATCC NSCLC
786-0 renal = system: 786-0 renal
COLO 205 colon = system: COLO 205 colon

SMILES | growth (NCI-H23 lung) | growth (NCI-H226 lung) | growth (NCI-H322M lung) | growth (HOP-62 NSCLC) | growth (NCI-H460 lung) | growth (HOP-92 NSCLC) | growth (NCI-H522 lung) | growth (A549/ATCC NSCLC) | growth (786-0 renal) | growth (COLO 205 colon)
CSc1ncccc1C(=O)OCC(=O)Nc1oc(C)c2c(C)n[nH]c(=O)c12 | 99.3% | 86.3% | 104% | 105% | 108% | 73.4% | 84.2% | 103% | 91.6% | 122%
NS(=O)(=O)c1ccc(N=Nc2ccc(-c3nn4cc(-c5ccccc5)nc4s3)cc2)cc1 | 97.1% | 99.9% | 103% | 83% | 113% | 105% | 89.9% | 96.9% | 94.6% | 100%
CCCCCCCCCCCCCCCCCCOc1ccc(CC(=O)OCC[N+]2(C)CCCCC2)cc1 | 86.7% | 101% | 96.4% | 101% | 101% | 97.8% | 89.2% | 88.9% | 92.8% | 103%
CCN1C(=O)N(CC)C2Nn3c(s/c(=C4\C(=O)N(CC(C)C)c5ccccc54)c3=O)=NC21 (stereo not given) | 43% | 84.1% | 64.9% | 55.2% | 24.5% | 81.2% | 15.9% | 44.6% | 35.3% | 4.64% (active)
CCCCCCn1c(-c2ccc(C(=O)O/N=C(\N)c3ccc4c(c3)OCO4)cc2)nc(-c2ccccc2)c1-c1ccccc1 | -30.8% (active) | 64.6% | 73.9% | 64.8% | 4.23% (active) | -57.5% (active) | -58.9% (active) | -25.3% (active) | -65.9% (active) | 35.7%
CCCCN(C)N=Nc1ccc(C(N)=O)cc1 | 102% | 124% | 105% | 122% | 104% | 103% | 109% | 97.3% | 106% | 110%
S=c1nc(-c2ccccc2)oc(=NC2CCCCC2)n1C1CCCCC1 | 61.1% | 105% | 28.3% | 62.8% | 10.7% | -24.9% (active) | -25.6% (active) | 31.5% | 43% | 58.8%
COc1ccc(NC2=C(Br)C(=O)C(C)=C(C)C2=O)cc1 | 79.7% | 75.5% | 89.9% | 84.2% | 99.9% | -73.6% (active) | 87.6% | 99.5% | 103% | 115%
NC(=O)C1(Nc2ccc(Br)cc2)CCCC1 | 97.5% | 98.9% | 107% | 103% | 110% | 110% | 92.9% | 103% | 102% | 104%
COc1ccc2c(c1)c(-c1ccc(-c3cn(C)c4ccc(OC)cc34)o1)cn2C | 67.3% | 82.7% | 95.1% | 93.2% | 56.8% | 38% | -19.6% (active) | 66.4% | 83.2% | 16.3%
Cc1cccc(OCC(O)CN2CCN(c3ccc(Cl)cc3)CC2)c1 (stereo not given) | 95.2% | 112% | 125% | 118% | 108% | 80% | 109% | 98.5% | 96.5% | 96.7%
N#Cc1ccc(NC(=O)c2sc3nc4c(cc3c2N)C(=O)CCC4)cc1 | 106% | 93.7% | 103% | 101% | 85.9% | 95.6% | 103% | 92.5% | 97.8% | 109%
CCc1cccc2c3c(sc12)C(c1ccc(F)cc1)C(C#N)=C(N)O3 (stereo not given) | 33.6% | 29.1% | 57.7% | 48.7% | 12.9% | 78.9% | 26.8% | 31.9% | 30% | 5.48% (active)
CCOC(=O)C1=C(N)Oc2c(sc3c(CC)cccc23)C1c1ccc(F)cc1 (stereo not given) | 47% | 49.5% | 67.2% | 32% | 17% | 63.5% | 26.4% | 47.4% | 35.4% | 51.1%
Cc1ccc(C(=O)N/N=C/c2cccc(Oc3ccccc3)c2)cn1 | 70.7% | 66.9% | 82.3% | 71.6% | 33.3% | 71.6% | 31.5% | 54.1% | 18.3% | 65.2%
Cc1nc2ccccc2c(/C=C/c2ccc(Cl)cc2)c1C(=O)/C=C/c1ccc(C(F)(F)F)cc1 | -33.4% (active) | -54.7% (active) | -43.3% (active) | -62.8% (active) | -75.3% (active) | -82.1% (active) | -14.3% (active) | 10.5% | -85% (active) | -44.2% (active)
CCCCCCN(CCCCCC)c1ccc(/C=C2/SC(=O)NC2=O)c(C)c1 | 76.5% | 104% | 87% | 110% | 81.3% | 13.9% | 77.4% | 73.2% | 77.6% | 109%
NCCOc1ncccc1/C=C1\C2C=CC=CC2C2C=CC(F)=CC12 (stereo not given) | 2.79% (active) | -26.2% (active) | 64.5% | 10.5% | -22% (active) | 28.9% | 47.8% | -56.5% (active) | 1.24% (active) | 27.2%
CCN(CC)CCNc1nc2ccccc2c2c(=O)c3cc(Cl)ccc3sc12 | 79.7% | 91.7% | 87.5% | 76.7% | 8.93% (active) | 28.6% | 63.9% | 52.3% | 74.5% | 64.2%
O=C(/C=C/c1ccc([N+](=O)[O-])o1)NNC(=O)c1cc2ccccc2cc1O | 6.76% (active) | 0.682% (active) | 23.3% | 27.5% | 9.04% (active) | 4.15% (active) | -79.5% (active) | 32.4% | -23.8% (active) | -7.38% (active)
c1ccc(CO[C@H]2CO[C@H]3[C@@H]2OC[C@@H]3Oc2ccc(Nc3ncnc4ccsc34)cc2)cc1 | 62.6% | 80.3% | 93.1% | 86.5% | 84.5% | 65% | 70.4% | 81.7% | 87.2% | 71.8%
NS(=O)(=O)c1ccc(-n2nc(C(=O)N/N=C\c3ccc(F)cc3)cc2-c2ccc(Br)cc2)cc1 | 83.9% | 81.9% | 94.3% | 65.3% | 84.1% | 67.8% | 54.2% | 74.3% | 106% | 83.1%
Cc1ccc(NC2=C(Cl)C(=O)c3nc(C)ccc3C2=O)cc1 | -30.5% (active) | 38.1% | 55.7% | 75.2% | 9.01% (active) | -71% (active) | -25.7% (active) | 54.6% | 21.6% | 106%
COc1cc(C(=O)c2cc(C)c3[nH]c4ccc(O)cc4c3c2C)cc(OC)c1OC | 31.4% | 53% | 33.7% | 40.1% | 8.93% (active) | 32.2% | 33.7% | 22.7% | 13.8% | 7.01% (active)
Cc1onc2c(-c3ccccc3)n[nH]c(=O)c12 | 100% | 110% | 72.5% | 90.2% | 109% | 52.3% | 94.4% | 114% | 95% | 146%
NCCNc1nc2ccccc2c2c(=O)c3cccc(F)c3sc12 | 70% | 78.5% | 64.7% | 58% | 13.8% | 59.9% | 59.2% | 41.1% | 76.7% | 26.6%
COc1ccc([C@H]2c3cc(OC)c(OC)cc3C=C(C=O)C2CO)cc1OC (stereo not given in full) | 62.8% | 80.8% | 97.8% | 62.1% | 69.8% | 36.8% | 32.1% | 80.6% | 45.7% | 45%
